Source: PubChem BioAssay (Tox21)
Results filed as inconclusive are left out. Values without a mark were called inactive. The source made the active and inactive calls. Calls come from the whole dose curve; as a rule, active = well fitted cell-killing curve with a large enough effect in the repeat runs; inconclusive = weak or mixed curves, or effect the other way; inactive = flat fitted curve, though single readings scatter.

Assay: cAMP Responsive Elements (CRE) small molecule antagonists, cell-based qHTS assay: qHTS cell viability counter screen (AID 2060913); note: nearly all actives have a fitted effect of over 40% in size
Conditions: CRE-bla HEK293T viability, CellTiter-Glo luminescence, 5 h; series mostly up to 92.4 µM; viability change, negative = cytotoxic: at the top concentration
Description: U.S. Tox21 Program National Center for Advancing Translational Sciences [NCATS] Division of Preclinical Innovation [DPI] U.S. Environmental Protection Agency [EPA] National Institutes of Environmental Health Sciences [NIEHS] National Toxicology Program [NTP] U.S. Food and Drug Administration [FDA] Tox21 Assay Overview: CREB (cyclic-AMP Responsive Element Binding Protein) is a cellular transcription factor. It binds to certain DNA sequences called cAMP Responsive Elements (CRE) and regulates the transcription of the genes. […] This cell line can be used to find agonists/antagonists of the cyclic AMP signaling pathway. The activation of the report gene under culture conditions can be detected by fluorescence intensity. This cell line has been used to screen the Tox21 10K compound library to identify agonists that induce oxidative stress. The cytotoxicity of the Tox21 compound library against the CRE-bla cell line was tested in parallel by measuring the cell viability using CellTiter-Glo assay (Promega, Madison, WI) in the same wells.
Tox21 Assay Protocol Summary: CRE-bla Hek 293T cells were suspended in assay medium (DMEM containing 10% dialyzed FBS, 0.1 mM NEAA, 1 mM sodium pyruvate and 25 mM HEPES) and dispensed at 2,000 cells/4 uL /well into 1536-well black wall/clear bottom plates using a Multidrop Combi (ThermoFisher Scientific, Waltham, MA) dispenser. After the assay plates were incubated at 37 C/5% CO2 for 18 hrs, 23 nL of compounds dissolved in DMSO, positive controls or DMSO only was transferred to the assay plate by a pintool workstation (Kalypsys, San Diego, CA), followed by addition of 1 uL of 1.25uM NKH477 (0.25 uM as final concentration) in assay medium using a Flying Reagent Dispenser (Aurora Discovery, San Diego, CA). The plates were incubated at 37 C and 5% CO2 for 3 hrs. Then 1 uL of LiveBLAzer B/G FRET substrate (Invitrogen, Carlsbad, CA) was added to each well using Bioraptr Flying Reagent Dispenser (FRD, Aurora Discovery, San Diego, CA). The plates were incubated at room temperature for 2 h, then fluorescence intensities were measured using an Envision plate reader (PerkinElmer, Shelton, CT) at Excitation 405nm, Emission 460nm and 530nm. The % activity was determined from the ratio of 460nm/530nm. For cell viability readout that measures cytotoxicity, 4 uL /well of CellTiter-Glo reagent was added into the assay plates using Bioraptr FRD. After 30 min incubation at room temperature, the luminescence intensity in the assay plates was measured using a ViewLux (PerkinElmer, Shelton, CT) plate reader.
% is set by controls: 0 for no effect and ±100 for the full control effect; potency is the fitted concentration of half-maximal effect.

SMILES | viability change, negative = cytotoxic | Potency
CCOC(=O)Oc1ccc(CCNC(=O)[C@H](CCSC)NC(C)=O)cc1OC(=O)OCC | -1.42% [at 42.5 µM] | –
Cc1ccc(C)c(O)c1 | – | inactive
CC1(C)SC(C)(C)SC(C)(C)S1 | 3.38% | –
CC(=O)Nc1cccc(C)c1 | -5.44% | –
COc1ccc(C(=O)CC(=O)c2ccc(C(C)(C)C)cc2)cc1 | – | inactive
C[C@H](CS)C(=O)N1CCC[C@H]1C(=O)O | 2.89% [at 42.5 µM] | –
O=CO | -5.83% [at 8.39 µM] | –
[Ca+2] | -0.0249% | –
CC(C)COCC(CN(Cc1ccccc1)c1ccccc1)N1CCCC1 (stereo not given) | – | 29.8 µM (active)
Clc1nc(Cl)c(Cl)c(Cl)c1Cl | – | inactive
C=C(C)C1CC=C(C)C(OC(C)=O)C1 (stereo not given) | – | inactive
CCCCC | 3.57% | –
CCOC(=O)n1ccn(C)c1=S | – | inactive
CCN(CC)CCOc1ccc(Cc2ccccc2)cc1 | -12.8% [at 42.5 µM] | –
C1CCN(CN2CCCCC2)CC1 | -0.953% | –
CC(=O)S[C@H](C(=O)N[C@H]1Cc2ccccc2[C@H]2CCC[C@@H](C(=O)O)N2C1=O)C(C)C | -0.527% | –
C=CCOC(=O)C(=C)C | – | inactive
O=[N+]([O-])c1ccc(/C=N\O)o1 | 6.89% [at 42.5 µM] | –
O=C(Nc1ccc([N+](=O)[O-])cc1)Nc1ccc([N+](=O)[O-])cc1 (tested in a mixture with another compound) | 8.65% [at 42.5 µM] | –
CCCNCCC | -4.33% | –

SMILES | viability change, negative = cytotoxic | Potency
c1ccc2c(CC3=NCCN3)cccc2c1 | -2.94% [at 42.5 µM] | –
NC(N)=NS(=O)(=O)c1ccc(N)cc1 | 6.52% [at 42.5 µM] | –
CCCCCCCCCOC(=O)c1ccccc1C(=O)OCCCCCCCCC | 3.75% | –
COc1cc(OC)c2ccc(=O)oc2c1 | -3.62% | –
Clc1cccnc1 | 14.6% | –
CC1(C)S[C@@H]2[C@H](NC(=O)Cc3ccccc3)C(=O)N2[C@H]1C(=O)O (tested in a mixture with another compound) | 6.06% [at 42.5 µM] | –
O=C1CCCCCCCCCCCCCCCO1 | -0.883% | –
CCC(C(=O)OCCN1CCOC(c2ccccc2)C1C)c1ccccc1 (stereo not given) | -11% [at 42.5 µM] | –
CC(C)c1ccc(S(=O)(=O)O)cc1 | – | inactive
CCC(C)(CCC(C)C)C(=O)[O][Sn]([CH3])([CH3])[O]C(=O)C(C)(CC)CCC(C)C (stereo not given) | -2.88% | –
CCCCCCCCCCCC | 0.0031% | –
C[C@@H]1[C@H](O)[C@@H](C)/C=C/C=C\C=C\C=C\C=C\C=C\C=C\[C@H](O[C@@H]2O[C@H](C)[C@@H](O)[C@H](N)[C@@H]2O)C[C@@H]2O[C@](O)(C[C@@H](O)C[C@@H](O)[C@H](O)CC[C@@H](O)C[C@@H](O)CC(=O)O[C@H]1C)C[C@H](O)[C@H]2C(=O)O (stereo in doubt) | -8% | –
NC(=O)N/N=C/c1ccc([N+](=O)[O-])o1 | – | inactive
COCC(C)N (stereo not given) | – | inactive
CCCCNCC | -1.9% | –
Cc1c(N=C=O)cccc1N=C=O | -1.27% | –
COc1cc(OC)c(C(=O)CCCN2CCCC2)c(OC)c1 | – | inactive
CCOC(=O)[C@H](CCc1ccccc1)N[C@H]1CCc2ccccc2N(CC(=O)O)C1=O | 7.23% [at 42.5 µM] | –
C=C/C(C)=C/C/C=C(\C)CCC=C(C)C | -0.23% | –
O=C1Nc2ccccc2C1(c1ccc(O)cc1)c1ccc(O)cc1 | – | inactive
